Experimental data taken from PubChem BioAssay (NCI).
About 83,000 compounds went through this panel and 20% of them were active in at least one assay; those are over-represented in the sample as a whole.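 Note: values are percent growth. 100 is the growth of untreated cells, values between 100 and 0 indicate rising inhibition; between -100 and 0 indicates cell death.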 A number with no mark means an inactive call. Active and inactive are the calls of the source. How the source made its calls: active means growth percent below 10; inactive means the rest.

Tests used:
Assay in all cases: NCI-60 one-dose screen, 48 h (100 = growth as untreated, 0 = no growth, -100 = all killed)
Details in all cases: 10 µM unless noted
DU-145 prostate = test system: DU-145 prostate
K-562 leukemia = test system: K-562 leukemia
MALME-3M melanoma = test system: MALME-3M melanoma
MDA-MB-231 breast = test system: MDA-MB-231 breast
RXF 393 renal = test system: RXF 393 renal
SF-268 CNS = test system: SF-268 CNS
SF-295 CNS = test system: SF-295 CNS
SF-539 CNS = test system: SF-539 CNS
UACC-257 melanoma = test system: UACC-257 melanoma
M14 melanoma = test system: M14 melanoma

SMILES	growth (DU-145 prostate)	growth (K-562 leukemia)	growth (MALME-3M melanoma)	growth (MDA-MB-231 breast)	growth (RXF 393 renal)	growth (SF-268 CNS)	growth (SF-295 CNS)	growth (SF-539 CNS)	growth (UACC-257 melanoma)	growth (M14 melanoma)
Nc1c(C(=O)Nc2ccccc2C(F)(F)F)sc2nc3c(cc12)CCC3	108%	94.4%	99.8%	92%	84.6%	106%	95.1%	100%	101%	113%
C=C(C)[C@@H]1CC[C@]2(C(=O)O)CC[C@]3(C)[C@H](CC[C@@H]4[C@@]5(C)CCC(NC(=O)c6cccc(OC(C)=O)c6OC(C)=O)C(C)(C)[C@@H]5CC[C@]43C)[C@@H]12 (stereo not given in full)	21.3%	10.7%	-4.37% (active)	11.9%	-34.3% (active)	14.9%	-29.6% (active)	-26.4% (active)	3.36% (active)	-16.2% (active)
O=C(CSC(=S)n1cnnc1)NC(=O)c1ccccc1	105%	89.8%	98.4%	112%	120%	98.6%	106%	100%	113%	98.1%
CC(C)c1ccc(C(=O)Nc2nc3ccc(O)c(CN(C)C)c3s2)cc1	63.1%	1.54% (active)	71.4%	44.8%	97.4%	87.2%	96.3%	69%	50.9%	26.8%
O=C(c1ccncc1)N1N=C(c2ccc(Cl)cc2)C[C@H]1c1cn(-c2ccccc2)nc1-c1ccccc1	99.8%	90.5%	108%	69.6%	87.6%	89.4%	78.8%	81.2%	89.6%	107%
COCCn1cc(-c2csc(-c3cn(C)c4ccc(Br)cc34)n2)c2cccnc21	62.5%	-9.15% (active)	96.6%	42.9%	68.8%	64.8%	33.9%	70.1%	63.7%	42.9%
O=C1/C(=C/c2ccccc2Br)COc2ccc(O)cc21	69%	11.9%	84%	73.9%	101%	86.1%	99.1%	80%	99.2%	73.3%
CC(=O)Oc1ccc(N2C(=O)C(Cl)=C(Nc3cccc(C(F)(F)F)c3)C2=O)cc1	101%	90.4%	102%	95.3%	87%	94.3%	102%	96.5%	97.1%	105%
COc1ccc(/C=N/C2=C(C#N)C(c3ccccc3)c3ccc4ccccc4c3O2)cc1 (stereo not given)	25.6%	12.2%	43.6%	18.7%	26%	46.5%	9% (active)	-8.29% (active)	48.4%	2.72% (active)
COc1ccc(/C=N/NC(=O)c2ccc(-n3cc(-c4ccccc4)nn3)cc2)cc1OC	103%	93.2%	77.8%	103%	110%	93.8%	97.7%	102%	103%	82.5%
Cn1cc(-c2nonc2-c2cn(C)c3ccccc23)c2ccccc21	16.3%	9.77% (active)	53.4%	23.2%	1.39% (active)	48.1%	17.5%	-21.6% (active)	65.7%	6.28% (active)
CCSC(SCC)c1ccc(Cl)cc1	107%	118%	102%	107%	114%	100%	87.1%	107%	99.4%	110%
CCN(C)S(=O)(=O)Nc1cccc(Nc2ncnc3cc(NC(=O)CCl)ccc23)c1Cl	-49.8% (active)	4.5% (active)	-51.7% (active)	-38.4% (active)	-11.9% (active)	7.08% (active)	15.3%	-40.3% (active)	34.4%	15.1%
CCOC(=O)c1cc2c(n1Cc1cc(OC)c(OC)c(OC)c1)-c1nc(N)sc1CCC2	79.1%	24.6%	69.5%	51.6%	54.9%	70.5%	26%	62.5%	43.9%	25.6%
O=C(Cn1cc(CSc2nc3ccccc3o2)nn1)Nc1ccc(F)cc1F	124%	107%	106%	112%	103%	115%	106%	106%	103%	108%
CCOC(=O)Cc1cnc(N/N=C(\C)c2cc3ccccc3o2)s1	113%	98.5%	91.8%	91.4%	107%	98.8%	104%	107%	98.2%	98.2%
Nc1cc(C(=O)NC[C@H]2CN(c3ccc(N4CCC(C(=O)O)CC4)cc3)C(=O)O2)ccc1Cl	109%	92.1%	94%	94.2%	112%	98.4%	103%	93.7%	98.8%	98.2%
COC12C=C/C(=C(/C(=O)OCc3ccncn3)C(=O)CCCCCCCCC3(OC)C=C/C(=C(/C(=O)OCc4ccncn4)C(=O)CCCCCCCC1)O3)O2	-41.8% (active)	-5.58% (active)	-54.3% (active)	10.6%	-77.3% (active)	-3.7% (active)	-15.9% (active)	-18.2% (active)	4.41% (active)	-22.1% (active)
NC(=O)c1cc(I)ccc1NC(=O)/C=C/c1ccccc1	-7.97% (active)	1.5% (active)	42.7%	31.6%	19.3%	29.9%	-18.4% (active)	-22% (active)	69.7%	19.2%
NS(=O)(=O)c1ccccc1NC(=O)Nc1nc2ccccc2s1	106%	97.5%	91.9%	97%	98.4%	98.1%	94.6%	95.8%	102%	93.5%
Cc1ccc(-c2nc(N3CCCNCC3)c3oc(-c4ccc(C)cc4)nc3n2)cc1	42%	-76% (active)	106%	-78.8% (active)	80.6%	90.2%	108%	73.8%	101%	-94.7% (active)

SMILES	growth (DU-145 prostate)	growth (K-562 leukemia)	growth (MALME-3M melanoma)	growth (MDA-MB-231 breast)	growth (RXF 393 renal)	growth (SF-268 CNS)	growth (SF-295 CNS)	growth (SF-539 CNS)	growth (UACC-257 melanoma)	growth (M14 melanoma)
O=C(Nc1cccc2ccccc12)NC1CC1	141%	107%	123%	113%	107%	120%	116%	122%	106%	103%
C#CCOc1ccc2ncnc(Nc3ccc(NC(=O)C=C)cc3)c2c1	-29.8% (active)	-35.7% (active)	-74.4% (active)	-71.7% (active)	-80.6% (active)	6.18% (active)	83.2%	-10.4% (active)	-26.3% (active)	-52.4% (active)
CC/C=C\C[C@H](O)C/C=C1/C(=O)C=C[C@@H]1C/C=C\CCCC(=O)N(C)C	16.4%	5.58% (active)	8.29% (active)	18.3%	-65.1% (active)	16.6%	-1.42% (active)	14.7%	-9.75% (active)	5.92% (active)
N=C(N)c1ccc(-c2ccc(-c3ccccc3)o2)cc1	-11.2% (active)	-33.2% (active)	-81.5% (active)	-58.2% (active)	-76.3% (active)	-31.1% (active)	-70.4% (active)	-83.7% (active)	-72.4% (active)	-91.3% (active)
O=C(Nn1c2c(sc1=NC1CC1)C(=O)c1ccccc1C2=O)c1cc2ccc1CCc1ccc(cc1)CC2	33.2%	25.9%	-64.3% (active)	15.4%	53.7%	45.2%	79.6%	5.17% (active)	-28.6% (active)	-21.8% (active)
O=c1[nH]c(-c2ccccc2)nc2sc3cc(O)ccc3c12	83.6%	25.9%	74.1%	101%	82.2%	86.2%	95.3%	82.8%	109%	75.2%
O=CN1N=C(c2cccc(Nc3ccnc4cc(Cl)ccc34)c2)CC1c1ccccc1 (stereo not given)	6.74% (active)	18.3%	53.2%	7.27% (active)	-5.98% (active)	36.9%	2.56% (active)	-7.47% (active)	66.9%	23.6%
Fc1cnccc1C1CC(c2ccc(N3CCNCC3)cc2)=NN1 (stereo not given)	107%	77.9%	93.4%	84.6%	105%	107%	98%	104%	83.1%	95.9%
Nc1c(C(=O)Nc2ccccc2F)sc2nc3c(cc12)CCCC3	26.8%	14.1%	62.9%	45.1%	39.2%	50.4%	21.9%	6.85% (active)	61.6%	33.5%
O=C(Nc1cccc(Cl)c1)Nc1cccc(Cn2c(=O)[nH]c3ccc(Oc4ncccn4)cc3c2=O)c1	37.3%	26.3%	58.9%	53.4%	67.5%	30.8%	36.2%	62.8%	23.7%	53%
Cn1cc(-c2csc(-c3cn(C(=O)OC(C)(C)C)c4ccc(Br)cc34)n2)c2ccnc(Cl)c21	68.3%	86.9%	36.6%	61.2%	78.3%	82.4%	89.9%	55.5%	70.3%	88.2%
COc1cc2oc(-c3cccc(NC(=O)c4ccccc4)c3)cc(=O)c2c(OC)c1OC	85.5%	43.1%	86.8%	74.7%	74.4%	72.3%	77.8%	67.8%	99.7%	75.3%
O=C(CSc1oc(-c2ccccc2)nc1S(=O)(=O)c1ccccc1)Nc1ccc(F)cc1	110%	75.4%	56.4%	75.6%	90.5%	85.7%	73.4%	65.6%	92.5%	90.2%
N=C(N)c1ccc(-c2ccc(-c3ccc(Cl)c(Cl)c3)s2)nc1	-76.5% (active)	-23.4% (active)	60.5%	-27.1% (active)	79.5%	46.8%	0.36% (active)	23.1%	87.9%	36.1%
CCn1cc(C(=O)O)c(=O)c2cc(F)c(N3CCN(CC(=O)Nc4ccc(S(=O)(=O)Nc5nccc(C)n5)cc4)C(C)C3)c(F)c21 (stereo not given)	105%	105%	111%	100%	99%	98.3%	104%	99.2%	114%	103%
COC(=O)CC[C@H](C)[C@H]1CC[C@H]2[C@@H]3CC[C@@H]4CC5(CC[C@]4(C)[C@H]3CC(=O)[C@]12C)Nc1ccccc1NC5=NC(C)(C)C (stereo not given in full)	90.2%	42.2%	109%	86.7%	84.7%	84.1%	84%	90.8%	77.2%	84.9%
c1csc(-c2ccc(CNc3c4ccccc4nc4ccccc34)cc2)c1	61.7%	-39.9% (active)	-82% (active)	38.3%	-14.3% (active)	62.9%	15.8%	12.5%	-37.4% (active)	-74.4% (active)
COc1ccc(C(=O)C/C(=C\c2ccc(Cl)cc2)C(=O)NCc2ccccc2)cc1	103%	62.4%	79.8%	81.3%	91.6%	86.3%	101%	94.4%	70.7%	94.8%
COc1ccc(C(O)c2cc3c(N)c(C(=O)Nc4cccc(Br)c4)sc3nc2C)cc1 (stereo not given)	3.17% (active)	9.61% (active)	31.8%	2.61% (active)	28.2%	6.77% (active)	8.77% (active)	-19.9% (active)	45.7%	11.5%
CCOC(=O)C/C(=N\Nc1cc(=O)[nH]c2ccc(Br)cc12)C(=O)OCC	104%	24.2%	90.5%	102%	104%	100%	102%	99.8%	111%	96.8%
CCCCCOC(=O)c1c(C)[nH]c(/C=C2\N=C(c3ccc[nH]3)C=C2OC)c1C	27.4%	-6.07% (active)	-61.3% (active)	-48.5% (active)	-47.3% (active)	14.9%	-37.2% (active)	-41.6% (active)	-20.1% (active)	-70.4% (active)
